Measurements reported in PubChem BioAssay AID1159580 (chemical genetic matrix, 2015).
Among all 5,500 compounds or so, about 2,000 (36%) were called active. Inconclusive results (about 18%) are left out. No stated cut-off is given here; in the data, active means normalized growth mostly below about 0.91 (no sharp cut-off); inconclusive means no clear call, values can overlap the other calls; inactive means mostly above about 0.92. The list shows a part of the results.

Experiment: chemical genetic growth profiling, strain panel (AID 1159580);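 further: tested at 20 µM; growth read once vehicle control cultures reached saturation at 30 °C; 1 = growth at the plate median or of vehicle wells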
Settings: S. cerevisiae deletion strains, growth OD

Measured: normalized growth

CO[C@H]1[C@H](O)[C@H](O[C@H]2CC[C@]3(C)C4CC[C@]5(C)C(C6=CC(=O)OC6)CC[C@]5(O)C4CC[C@@H]3C2)O[C@@H](C)[C@@H]1O (some centres undefined)
inactive: locus YAL013W, strain DEP1, stronger effect = lower value 1.01 | locus YAL021C, strain ccr4, stronger effect = lower value 1 | locus YAL026C, strain drs2, stronger effect = lower value 1.01 | locus YAL030W, strain snc1, stronger effect = lower value 1 | locus YBL061C, strain skt5, stronger effect = lower value 0.993 | locus YBR009C, strain hhf1, stronger effect = lower value 1.01 | locus YBR021W, strain FUR4, stronger effect = lower value 1.02 | locus YBR023C, strain chs3, stronger effect = lower value 0.999 | locus YBR171W, strain sec66, stronger effect = lower value 0.984 | locus YBR229C, strain ROT2, stronger effect = lower value 1.01 | locus YBR231C, strain swc5, stronger effect = lower value 1.03 | locus YBR279W, strain paf1, stronger effect = lower value 1.01 | locus YCL011C, strain gbp2, stronger effect = lower value 0.992 | locus YCL016C, strain dcc1, stronger effect = lower value 1 | locus YCL029C, strain bik1, stronger effect = lower value 1.01 | locus YCL061C, strain MRC1, stronger effect = lower value 0.996 | locus YCL069W, strain vba3, stronger effect = lower value 1 | locus YCR088W, strain abp1, stronger effect = lower value 1 | locus YDL005C, strain med2, stronger effect = lower value 0.994 | locus YDL035C, strain GPR1, stronger effect = lower value 1.02 | locus YDL040C, strain nat1, stronger effect = lower value 1.02 | locus YDL074C, strain BRE1, stronger effect = lower value 1.02 | locus YDL101C, strain DUN1, stronger effect = lower value 1.02 | locus YDL134C, strain PPH21, stronger effect = lower value 1 | locus YDL185W, strain tfp1, stronger effect = lower value 1 | locus YDL192W, strain arf1, stronger effect = lower value 1.01 | locus YDR001C, strain nth1, stronger effect = lower value 0.994 | locus YDR069C, strain doa4, stronger effect = lower value 0.997 | locus YDR101C, strain arx1, stronger effect = lower value 0.993 | locus YDR137W, strain rgp1, stronger effect = lower value 1 | locus YDR150W, strain NUM1, stronger effect = lower value 1.01 | locus YDR159W, strain sac3, stronger effect = lower value 0.997 | locus YDR162C, strain NBP2, stronger effect = lower value 1.02 | locus YDR195W, strain ref2 0.989 | locus YDR297W, strain sur2, stronger effect = lower value 1.01 | locus YDR318W, strain mcm21, stronger effect = lower value 1.01 | locus YDR334W, strain swr1, stronger effect = lower value 1.03 | locus YDR335W, strain msn5, stronger effect = lower value 1.01 | locus YDR388W, stronger effect = lower value 1.01 | locus YDR392W, strain spt3, stronger effect = lower value 0.991 | locus YDR502C, strain sam2, stronger effect = lower value 1 | locus YEL003W, strain gim4, stronger effect = lower value 1.02 | locus YEL037C, strain rad23, stronger effect = lower value 1.01 | locus YEL061C, strain CIN8 (second series), stronger effect = lower value 0.987 | locus YEL061C, strain CIN8, stronger effect = lower value 1.01 | locus YER015W, strain faa2, stronger effect = lower value 1 | locus YER016W, strain bim1, stronger effect = lower value 1 | locus YER110C, stronger effect = lower value 1.02 | locus YER111C, strain swi4, stronger effect = lower value 1.01 | locus YER155C, strain BEM2 (second series), stronger effect = lower value 1.03 | locus YER155C, strain BEM2, stronger effect = lower value 1.02 | locus YER167W, strain BCK2, stronger effect = lower value 1.02 | locus YFR010W, strain ubp6, stronger effect = lower value 1.01 | locus YGL078C, strain dbp3, stronger effect = lower value 1 | locus YGL086W, strain mad1, stronger effect = lower value 1.01 | locus YGL167C, strain pmr1, stronger effect = lower value 1 | locus YGL173C, strain kem1, stronger effect = lower value 0.996 | locus YGL227W, strain vid30, stronger effect = lower value 0.997 | locus YGL240W, strain doc1, stronger effect = lower value 1.02 | locus YGL248W, strain PDE1, stronger effect = lower value 1.01 | locus YGL253W, strain hxk2, stronger effect = lower value 0.996 | locus YGR078C, strain PAC10, stronger effect = lower value 1.01 | locus YGR135W, strain pre9, stronger effect = lower value 1.02 | locus YGR229C, strain SMI1, stronger effect = lower value 1.03 | locus YGR252W, strain gcn5, stronger effect = lower value 0.964 | locus YHR013C, strain ard1, stronger effect = lower value 0.98 | locus YHR027C, strain rpn1, stronger effect = lower value 0.979 | locus YHR030C, strain SLT2, stronger effect = lower value 1.01 | locus YHR079C, strain IRE1 (second series), stronger effect = lower value 1.01 | locus YHR094C, strain hxt1, stronger effect = lower value 1.01 | locus YHR129C, strain ARP1, stronger effect = lower value 1.01 | locus YHR142W, strain chs7, stronger effect = lower value 1.02 | locus YHR200W, strain rpn10, stronger effect = lower value 1.01 | locus YIL066C, strain RNR3, stronger effect = lower value 1.01 | locus YIL073C, strain SPO22, stronger effect = lower value 1.02 | locus YIL125W, strain kgd1, stronger effect = lower value 0.997 | locus YIR030C, strain dcg1, stronger effect = lower value 0.998 | locus YJL092W, strain hpr5, stronger effect = lower value 1 | locus YJL095W, strain BCK1 (second series), stronger effect = lower value 0.981 | locus YJL095W, strain BCK1, stronger effect = lower value 1.04 | locus YJL115W, strain asf1, stronger effect = lower value 0.999 | locus YJL129C, strain trk1, stronger effect = lower value 0.974 | locus YJL134W, strain LCB3, stronger effect = lower value 1.01 | locus YJL154C, strain vps35, stronger effect = lower value 1.01 | locus YJL164C, strain tpk1, stronger effect = lower value 0.998 | locus YJL166W, strain qcr8, stronger effect = lower value 1 | locus YJL168C, strain set2, stronger effect = lower value 1.01 | locus YJL187C, strain SWE1 (second series), stronger effect = lower value 1.02 | locus YJL187C, strain SWE1, stronger effect = lower value 0.998
